In PubChem BioAssay (Tox21):
A number with no mark means an inactive call. Calls of active or inactive are those of the source. The call rests on the fitted dose curve; in most records, active means well fitted curve in the direction sought with a large enough effect in the repeat runs; inconclusive means weak or mixed curves; inactive means flat fitted curve, though single readings scatter.

Test: qHTS assay to test for compound auto fluorescence at 535 nm (green) in HepG2 cell free culture (AID 720686)
Details: Cell-free medium, green autofluorescence 485/535 nm; series mostly up to 91.3 µM
Text: U.S. Tox21 Program National Center for Advancing Translational Sciences [NCATS] NIH Chemical Genomics Center [NCGC] U.S. Environmental Protection Agency [EPA] National Institutes of Environmental Health Sciences [NIEHS] National Toxicology Program [NTP] U.S. Food and Drug Administration [FDA] Tox21 Assay Overview: Compound auto fluorescence often interferes with screening of the compound library against various biological targets and signaling pathways. Some of these compounds may have fluorophoric properties. Such properties may interfere with the assay outputs resulting in false positives and/or negatives. To decrease such complications and ensure the compound activities are relevant in terms of biological response, the Tox21 10K compound library was screened for auto fluorescence. From the fluorophores used as reporter signals in our screening assays, the auto fluorescence equivalencies of compounds against three fluorophores have been evaluated: Triamterene, Fluorescein and Rose Bengal sodium for blue, green and red fluorescence, respectively. The fluorescence intensities were measured using Excitation/Emission wavelengths at 405/460nm, 485/535nm and 540/590nm for blue, green and red labels, respectively. This assay includes the green fluorescence data.
Tox21 Assay Protocol Summary: 5 uL of culture medium (MEM containing 10% FBS) per well was dispensed into black wall/clear bottom 1536-well plates using a Multidrop Combi Dispenser (ThermoFisher Scientific, Waltham, MA). After 23 nL compound or DMSO vehicle was transferred into assay plate by a pintool work station (Kalypsys, San Diego, CA), fluorescence intensities in the assay plates were measured by an Envision (PerkinElmer, Shelton, CT) plate reader using three labels for measuring blue, green and red fluorescence at […] 460, 535 and 590nm respectively.
On the % scale 0 is the no-effect control and ±100 the full control effect.

Structure (SMILES) | outcome | fluorescence, % of fluorescein control
COC(=O)C(C)O (stereo not given) | inactive | 
COc1nc(C)nc(NC(=O)NS(=O)(=O)c2ccccc2OCCCl)n1 | inactive | 
CN(C)CCOc1ccccc1Cc1ccccc1 | inactive | 
CCCOCCC | inactive | 
Cc1cc(NS(=O)(=O)c2ccc(N)cc2)nc(C)n1 | inactive | 
CCCCCCOc1ccc(N)cc1 | inactive | 
CC(C)O | inactive | 
CCN(CC)CCNC(=O)COc1ccc(Cl)cc1 | inactive | 
C=CCCCCCCCCO | inactive | 
Cc1c(N)cccc1N | inactive | 
NC1=NCC2c3ccccc3Cc3ccccc3N12 (stereo not given) | inactive | 
c1ccc(CN(CC2=NCCN2)c2ccccc2)cc1 | inactive | 
CC1=NN(c2cc(Cl)c(S(=O)(=O)O)cc2Cl)C(=O)C1N=Nc1ccc(S(=O)(=O)O)cc1 (stereo not given) | inactive | 
CCCNC(C)C(=O)Nc1c(C)csc1C(=O)OC (stereo not given) |  | 0.063% [at 18.6 µM]
CC(C)=CCCC(C)CCOC=O (stereo not given) | inactive | 
CO[Si](C)(C)OC | inactive | 
O=C(O)c1cccc(Cl)c1Cl | inactive | 
CC1CN(c2ccccc2)NC1=O (stereo not given) | inactive | 
Cc1cc2nc(N)sc2cc1C | inactive | 
OCCN1CCN(CCO)CC1 | inactive | 

Structure (SMILES) | outcome | fluorescence, % of fluorescein control
CC1(C)S[C@@H]2[C@H](NC(=O)C(C(=O)O)c3ccccc3)C(=O)N2[C@H]1C(=O)O (stereo not given in full) | inactive | 
Clc1cccc(-c2cc(Cl)cc(Cl)c2)c1 | inactive | 
CCCCOc1cc(C(=O)NCCN(CC)CC)c2ccccc2n1 |  | -0.0334% [at 18.6 µM]
O=C1CCN(c2ccccc2)N1 | inactive | 
CCc1nnc(NS(=O)(=O)c2ccc(N)cc2)s1 | inactive | 
CCC1(C)NC(=O)NC1=O (stereo not given) | inactive | 
O=c1oc2c(O)c(O)cc3c(=O)oc4c(O)c(O)cc1c4c23 | inactive | 
COc1cc(C)ccc1C(C)C | inactive | 
Nc1cccc(S(=O)(=O)O)c1 | inactive | 
CCCC1CCC(=O)O1 (stereo not given) | inactive | 
CCC(=O)Nc1ccc(O)cc1 | inactive | 
COc1cc2c(cc1N)oc1ccccc12 | inactive | 
COc1cc(Cl)ccc1Cl | inactive | 
O=S(=O)(O)C(F)(F)F | inactive | 
Nc1ccc(Oc2ccc(N)c(N)c2)cc1 | inactive | 
CC[C@H]1CC[C@H](NCc2cc3c(cc2OC)[C@H]2C[C@H]2C(=O)N3C)[C@H](c2ccccc2)N1 | inactive | 
CO[C@@]1(NC(=O)CSCC#N)C(=O)N2C(C(=O)O)=C(CSc3nnnn3C)CS[C@@H]21 | inactive | 
CC(CNC1CCCCC1)OC(=O)c1ccccc1 (stereo not given) |  | -0.0274% [at 18.6 µM]
Cn1cnc2c(F)c(Nc3ccc(Br)cc3Cl)c(C(=O)NOCCO)cc21 | inactive | 
Cc1ncc(CO)c(CN)c1O | inactive | 
